A selection: hits, their analogues and other compounds. The true share with any hit is near 2.4%.
D2 antagonist: D2 dopamine receptor (human) antagonism. inhibition, % at 10 µM. AID 485344. 340,000 tested, 2% active. HEK293 TREx D2 cells, calcium flux, dopamine EC80. P14416; in the data active = inhibition above about 30%; inactive = below that, where a call was filed
Target sequence (P14416 whole entry, looked up): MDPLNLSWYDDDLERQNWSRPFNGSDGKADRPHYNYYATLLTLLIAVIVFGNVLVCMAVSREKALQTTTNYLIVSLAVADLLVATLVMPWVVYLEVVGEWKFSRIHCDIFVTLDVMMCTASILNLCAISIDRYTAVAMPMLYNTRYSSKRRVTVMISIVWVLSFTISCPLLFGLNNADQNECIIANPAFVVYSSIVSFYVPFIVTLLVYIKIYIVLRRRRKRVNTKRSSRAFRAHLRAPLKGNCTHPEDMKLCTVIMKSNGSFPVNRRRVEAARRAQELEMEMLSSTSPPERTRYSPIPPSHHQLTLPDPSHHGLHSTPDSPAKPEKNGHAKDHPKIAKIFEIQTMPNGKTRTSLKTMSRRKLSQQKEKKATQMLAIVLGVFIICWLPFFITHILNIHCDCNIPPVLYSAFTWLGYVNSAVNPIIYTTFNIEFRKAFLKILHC
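Calcium mobilization kinetics were recorded at 1 s intervals in tetracycline-induced HEK293 T-REx D2 cells, first for 180 s after compound addition and then 180 s after EC80 dopamine.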
D2 PAM-1: potentiates the human D2 dopamine receptor allosterically | DiscoveRx D2 beta-arrestin cells, luminescence, 90 min; 100% = 57 uM dopamine signal | 360,000 tested, 0.23% active | AID 624464 | P14416 | potentiation, % (no concentration beside the values); in the data active = potentiation above about 50%; inconclusive = mostly about 30% to 49%
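D2 cells co-treated with compound plus 50 nM dopamine (EC20) for 90 min at 37 deg C to detect potentiation. Beta-arrestin recruitment was read as enzyme-fragment luminescence after 1 h at ambient temperature. Full response was set by 57 uM dopamine.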
D2 ag-1: activates the human D2 dopamine receptor. P14416. DiscoveRx PathHunter D2 beta-arrestin, luminescence, 90 min; 100% = 57 uM dopamine signal. activation, % (concentration not given with the values). 360,000 tested, 0.084% active. AID 624465; in the data active = activation above about 40%; inconclusive = between about 15% and that limit
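Agonist mode: compounds alone added to overnight-plated D2 PathHunter cells for 90 min at 37 C, with 57 uM final dopamine (EC100) defining full response. Beta-arrestin recruitment detected by chemiluminescent reagent, read after 1 h at ambient temperature.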
D2 ag-2: D2 dopamine receptor (human) agonism | activation, % at 2 µM | P14416 | 340,000 tested, 0.53% active | AID 485358 | HEK293 T-REx D2 cells, calcium flux agonist mode;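 active = activation over 3 SD above normal in the single-dose calcium agonist read, cut at about 30% in these data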
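Calcium-flux readout, 1 cycle/sec over 180 s following compound pin transfer, in inducible HEK293 Trex D2 cells (force-coupled); dopamine controls included. Positive calcium responses during this window marked compounds as potential agonists.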
D2 PAM-2: D2 dopamine receptor (human) potentiation; potentiation, % at 10 µM; HEK293 T-REx D2, calcium flux, EC20 dopamine potentiation; 340,000 tested, 0.34% active;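 active = potentiation over 3 SD above the plate norm, cut at about 30% in these data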
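Tetracycline-induced Hek293 Trex D2 cells, force-coupled to calcium, loaded with no-wash calcium dye. Compound added with 180 s kinetic read for agonism, then EC20 dopamine and a further 180 s read for potentiation.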
Numbers stand for hits; 0 = inactive; ? = inconclusive; - = not tested or not shown.

SMILES	D2 antagonist	D2 PAM-1	D2 ag-1	D2 ag-2	D2 PAM-2
CC(=O)Nc1ccc(NC(=O)C(C)OC(=O)CCC2CCCC2)cc1 (stereo not drawn)	30	0	0	0	0
CCC(=O)Nc1ccc(C(=O)n2nc(C)cc2C)cc1	0	0	0	0	0
COc1ccccc1N1CCN(CCN(C(=O)c2ccc(F)cc2)c2ccccn2)CC1	60.6	0	0	0	0
O=C(c1ccc(Br)c([N+](=O)[O-])c1)N1CCN(Cc2ccccc2)CC1	0	0	0	0	0
CCOC(=O)CCCSc1nnc(CCCCCN2C(=O)c3cccc4cccc(c34)C2=O)o1	0	0	0	0	0
Cc1nc2sc(C(=O)OCC(=O)N3c4ccccc4CC3C)c(C)c2c(=O)[nH]1 (stereo not drawn)	52	0	0	0	0
COc1ccc(Oc2c(C)oc3cc(OC(=O)N4CCOCC4)ccc3c2=O)cc1	0	0	0	0	41.6
Cc1ccc(-c2nnc(Nc3cccc(Cl)c3)c3ccccc23)cc1S(=O)(=O)NCC1CCCO1 (stereo not drawn)	-	-	-	0	0
O=C(O)c1cnn(-c2nc(-c3cccc([N+](=O)[O-])c3)cs2)c1C(F)(F)F	31	0	0	0	0
c1ccc(Cn2cc(CNc3ccccc3)nn2)cc1	41.8	0	0	0	0
FC(F)(F)c1ccc(C2[C@H]3CN(Cc4ccc(-c5ccccc5)cc4)[C@H](c4ccccc4)C34CC2(c2ccccc2)C4)cc1 (stereo partly drawn)	35.4	0	0	0	0
Cc1cc(C(=O)Nc2ccc([N+](=O)[O-])cn2)cs1	30.5	0	0	0	0
Cc1nn(-c2ccc(F)cc2)c(-n2cccc2)c1C(=O)NCCCN1CCN(c2ccccc2F)CC1	-	-	-	0	0
O=C(CSc1ccc(Br)cc1)Nc1cccc(S(=O)(=O)N2CCOCC2)c1	0	0	0	0	0
COc1ccc(NC(=O)c2cc(-c3ccccc3Cl)on2)cc1	0	0	0	0	0
COc1ccc(CN2C3CCCC2CC(NC(=O)Nc2ccccc2)C3)cc1 (stereo not drawn)	80.2	0	0	0	0
COc1ccccc1CNC(=O)c1cc(S(=O)(=O)N2CCCC2)cn1C	36.6	0	0	0	0
O=C(O)/C(=C/c1ccco1)NC(=O)c1ccccc1	33.7	0	0	0	0
Cc1nc(-c2ccc(S(=O)(=O)N3CCN(c4cccc(C(F)(F)F)c4)CC3)cc2)co1	-	-	-	0	0
S=C(NCc1ccccc1)NC1CCCCC1	0	0	0	0	0
Cc1c(C(=O)N(Cc2ccccc2F)C2CCS(=O)(=O)C2)oc2ccccc12 (stereo not drawn)	-	-	-	0	0
COc1ccc(-n2c3c(cc(-c4nc(-c5ccc(C)cc5)cs4)c2=O)C(=O)CC(C)(C)C3)cc1	-	-	-	0	0
Cc1ccc(NC(=O)Cn2c(=O)n(Cc3ccccc3)c(=O)c3c(C)c(C(=O)N(C)C)sc32)c(C)c1	-	-	-	0	0
CCc1nc2ccc(C(=O)NCCc3ccccn3)cn2c1N(CC)CCOC	-	0	0	-	-
Cc1ccc(OCCN2CCN(CC(O)Cn3c4ccccc4c4ccccc43)CC2)cc1 (stereo not drawn)	62.7	-	-	62.7	0
SMILES	D2 antagonist	D2 PAM-1	D2 ag-1	D2 ag-2	D2 PAM-2
CCN1CCN(c2nc(Nc3ccc(OC)cc3)nc(N)c2[N+](=O)[O-])CC1	41	0	0	0	0
COc1cc(CN2C(=O)C(Cc3ccccc3)ON=C2c2ncccc2C)cc(OC)c1 (stereo not drawn)	-	0	0	-	-
Cn1c(CSCc2ccccc2Cl)nnc1SCC(=O)Nc1nccs1	60	0	0	0	0
CCCCOC(=O)c1ccc(NC(=O)CN2C(=O)NC3(CCCCCC3)C2=O)cc1	0	0	0	0	0
CSc1ccccc1NC(=O)Nc1ccc(Cl)cc1	31.2	0	0	0	0
Cc1cc2n(n1)CCCN2C(=O)Nc1ccccc1F	-	-	-	0	0
O=C1C(c2ccc(F)cc2)N(CCc2ccccc2)C(=O)CN1C1CCCCCC1 (stereo not drawn)	-	-	-	0	0
CC(=O)Nc1ccc(C(=O)COC(=O)c2cccs2)c(F)c1	34.7	0	0	0	0
CC(C)(Oc1ccc(Cl)cc1)C(=O)NC1CCN(Cc2ccccc2)CC1	71.8	0	0	0	0
COc1ccc(N=Cc2sc(O)c3ccccc23)cc1	0	113	?	0	0
CCOc1ccc2nc(NC(=O)c3cc(=O)c4ccc(C)cc4o3)sc2c1	-	-	-	0	0
OC1(c2ccc3c(c2)OCO3)CCN(Cc2ccc(F)cc2)CC1	73.0	0	0	0	0
Cn1nnc(NC(=O)CSc2nnnn2-c2ccc(F)cc2)n1	-	0	0	-	-
COC(=O)[C@H]1[C@H]2C[C@H]3c4[nH]c5ccccc5c4CCN3C[C@H]2CC[C@@H]1O	87	0	0	0	0
CC1CCCC(C)N1C(=O)CN1C(=O)C(C)(C)Oc2ccc(C(=O)NC3CCCC3)cc21 (stereo not drawn)	33	0	0	0	0
CCN(Cc1ccccc1)C(c1cccs1)c1nnnn1C1CCCCC1 (stereo not drawn)	0	0	0	0	0
Cc1ccc(C)c(-c2nnc(NC(=O)c3ccco3)o2)c1	41	0	0	0	0
CS(=O)(=O)Nc1nc2n(n1)C(c1ccccc1)C=C(c1ccc(Br)cc1)N2 (stereo not drawn)	0	75	?	0	0
CC(C)CN1C(=O)C(=O)N(CC(=O)NC(C)CCc2ccccc2)C1=O (stereo not drawn)	52	0	0	0	0
NC(=O)CSc1nc2ccccc2c(=O)n1-c1ccccc1	41	0	0	0	0
N/C(Cc1ccc(Cl)cc1Cl)=N\OC(=O)c1ccccc1F	0	61.3	0	0	0
COCCCN(C(=S)Nc1cccc(Cl)c1)C(C)c1ccncc1 (stereo not drawn)	30	0	0	0	0
O=C(NCCSc1c[nH]c2ccccc12)C1CC1	36	0	0	0	0
CCCCCNCc1cccn1C	0	0	0	0	0
Cc1ccc(S(=O)(=O)N(C)c2ccc(OCC(=O)Nc3nnc(C4CC4)s3)cc2)cc1	0	0	0	0	0
COc1ccc(CCNC(=O)COC(=O)c2cccs2)cc1OC	0	0	0	0	0
Cc1cc(NC(=O)CSc2nnc(-c3ccccc3)c(-c3ccccc3)n2)no1	80	0	0	0	0
Cc1ccc(CCNC(=O)c2ccc(CS(=O)(=O)c3ccc(Br)cc3)o2)cc1	-	-	-	-	0
Cc1cn2c(=O)cc(COc3ccccc3NC(=O)c3ccc(Cl)cc3)nc2s1	-	-	-	0	0
Cn1nnnc1Sc1ncnc2scc(-c3ccc(C(F)(F)F)cc3)c12	0	-	-	0	0

Screens deposited in PubChem BioAssay by National Center for Advancing Translational Sciences (NCATS).
